Several values for one entry are separate records, joined by “and”; a condition that tells them apart may be missing. Equal entries are not always repeated. About 83,000 compounds went through this panel and 20% of them were active in at least one assay; those are over-represented in the sample as a whole.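 Cells were grown in 96-well plates and exposed to the test compound at a single concentration for 48 hours; results are reported as percent growth, with values below 10 considered active.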 A number with no mark means an inactive call. Activity calls are given as the source filed them.

This assay concerns MDA-MB-468 breast. As to the kind of experiment: NCI-60 one-dose screen, 48 h (100 = growth as untreated, 0 = no growth, -100 = all killed). The conditions noted are these: 10 µM unless noted.
`CC1CCC(C)N(C)C1` (configuration not stated): the growth is 105%.

Consider `COc1ccc(-c2cc(-c3nnc(SCC(=O)Nc4ccc(/C(C)=N\O)cc4)n3-c3ccccc3)c3cc(OC)ccc3n2)cc1`, for which the growth is 62.4%.

As to `Oc1ccc(CSc2nnc(-c3cnccn3)o2)c2cccnc12`, the growth was 7.59% (active).

Take `C[C@H]1Oc2cc(cnc2N)-c2c(nn(C)c2C#N)CN(C)C(=O)c2ccc(F)cc21`: the growth is 98.5%.

With `CCOC(=O)c1cn2c3c(cc(C)cc3c1=O)C(=O)/C(=C/c1ccccc1)C2`, the growth is 84.6%.

For `N#Cc1c(-c2cccs2)c(C#N)c(=O)n(Cc2nc3ccccc3[nH]2)c1N`, the growth is 88.5%.

For the compound `C/C=C/CC(C)C(O)[C@H](NC(=O)[C@@H]1CCCN1C(=O)[C@](C)(CC)NC(=O)CCCCCCCCC)C(=O)N[C@@](C)(CC)C(=O)N[C@@H](CCC(N)=O)C(=O)N[C@H](CCC(N)=O)C(=O)NC(C)(C)C(=O)NC(C)(C)C(=O)N[C@@H](CCC(N)=O)C(=O)N[C@H](CC(C)C)C(=O)N[C@H](CO)CC(C)C` (some centres not stated), the growth was -10.2% (active) and -64% (active).

Regarding `COc1ccc2c(c1)c(-c1nonc1-c1cn(C)c3ccccc13)cn2C`, the growth was 13.9%.

`COc1ccc(-c2nsc3c2NC(=O)CC3c2ccc(Cl)cc2)cc1` (configuration not stated): the growth is 58.7%.

Regarding `COc1ccc(/C=N/OCC(O)CNCc2ccccc2)cc1OC1CCCC1` (configuration not stated), the growth is 99.2%.

Regarding `CC1=C(Cl)C(=O)c2cc(C)ccc2C1=O`, the growth is 95.2%.

Regarding `CS(=O)(=O)c1nnc(-c2ccccc2)s1`, the growth was -8.46% (active).

Take `Nc1c2c(c(O)c3c1=C(CO)C=N3)=NCCS2=O` (configuration not stated): the growth was -79.6% (active).

Turning to `CCN(CC)CCSCCCNc1c2ccc(Cl)cc2nc2ccc(OC)cc12`, the growth is -50.2% (active).

As to `CCCNc1nc2ccccc2c2c1S(=O)(=O)c1ccc(Cl)cc1C2=O`, the growth was 3.32% (active).

For the compound `OCc1cnccc1NC12CC3CC(CC(C3)C1)C2`, the growth is 99.2%.

Regarding `Cn1c2c(cc(S(=O)(=O)c3ccccc3)c1=O)CCc1c-2cnn1-c1ccccc1Cl`, the growth was 91.9%.

On to `CCCNc1nc(N(C)O)nc(N(C)O)n1`, for which the growth is 21.5%.

In the case of `N#Cc1c(-c2ccc(Cl)cc2)nc(NN2C(=O)c3ccccc3C2=O)nc1N1CCOCC1`, the growth was 99.4%.

Regarding `C[C@@H](Oc1cc(-c2cnn(C3CCNCC3)c2)cnc1N)c1c(Cl)ccc(F)c1Cl`, the growth was -79.8% (active).

For the compound `COc1cc2ncnc(Nc3ccc(F)c(Cl)c3)c2cc1OCC(=O)N1CCN(c2ccccc2)CC1`, the growth was -17.5% (active).

As to `COc1cc(C2=NN(C(C)=O)C(c3cc(OC)c(OC)c(OC)c3)C2)ccc1O` (configuration not stated), the growth was 15.9%.

Take `O=C(O)COc1c(Cl)cc([N+](=O)[O-])cc1Cl`: the growth is 99.4%.

Regarding `CCN1C(=O)N(CC)C2Nn3c(s/c(=C4\C(=O)N(CC(C)C)c5ccccc54)c3=O)=NC21` (configuration not stated), the growth is 15.8%.

Turning to `COC(=O)c1c(C)[nH]c(/C=C2\N=C(c3ccc[nH]3)C=C2OC)c1C`, the growth was -69.4% (active).

Take `O=C(/C=C/c1ccccn1)c1ccccc1O`: the growth is 41.6% and 70.3%.

Consider `COc1ccc(C2CC(c3ccc4ccccc4c3)=NN2c2nc(O)c(C3=c4cc(Cl)ccc4=NC3=O)s2)cc1` (configuration not stated), for which the growth is -73.9% (active).

Take `O=C1/C(=C/c2ccccc2[N+](=O)[O-])COc2ccc(O)cc21`: the growth was -9.15% (active).

As to `CCN1C(=O)/C(=c2\sc3n(c2=O)NC2C(N=3)N(CC)C(=O)N2CC)c2ccccc21` (configuration not stated), the growth was 27%.

For the compound `CC(C)C1=NOC(=O)C1=Cc1cn(-c2ccccc2)nc1-c1ccc(F)cc1`, the growth is 73.4%.

Take `O=C(C[C@]1(O)C(=O)Nc2ccc(Br)cc21)c1ccco1`: the growth was 109%.

Regarding `CC(C)c1ccc(C(=O)Nc2nc3ccc(O)cc3s2)cc1`, the growth was 2.85% (active).

`c1ccc2cc(-c3n(Cc4ccc5ccccc5n4)c4ccccc4[n+]3Cc3ccc4ccccc4n3)ccc2c1`: the growth is -36% (active).

`Cc1nc2ccccc2c(/C=C/c2ccc(Br)cc2)c1C(=O)/C=C/c1ccccc1`: the growth was -15.5% (active).

On to `COc1cc(/C=C2/Oc3cc4occc4c(OC)c3C2=O)ccc1OCC(=O)Nc1ccncc1`, for which the growth is 105%.

Turning to `CCOC(=O)C/C(=N\Nc1cc(=O)[nH]c2ccc(OC)cc12)C(=O)OCC`, the growth is 89.1%.

On to `O=C(c1ccc(F)cc1)C1CCN(CCn2c(=O)[nH]c3ccccc3c2=O)CC1`, for which the growth is 104%.

These data come from PubChem BioAssay (NCI).
